57 compounds from PubChem BioAssay AID1259313 (Sanford-Burnham Center for Chemical Genomics, 2017) can be followed below.

Out of some 340,000 compounds screened, about 8,500 (2.5%) were called active. The list comes from a sample in which actives are over-represented; it also holds similar structures and randomly drawn compounds. A number with no mark means an inactive call.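 The calls were made as follows: active = melting temperature shift of at least 10% of the positive control shift, at one fixed dose; inactive = the rest.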

This experiment has as its system Glutamate receptor ionotropic, NMDA 3A (GRIN3A) ligand-binding domain. In words: binders of NR3A ligand-binding domain, primary screen, biophysical, differential scanning fluorimetry, uHTS (AID 1259313). As to conditions: NR3A LBD differential scanning fluorimetry, at 25 µM, stronger effect = higher value, 0% = protein alone, 100% = glycine-bound protein.
For the compound `O=C(OC1CCCCC1=O)c1cccc(S(=O)(=O)NCc2ccccc2)c1` (configuration not stated), the Tm shift relative to glycine control is -0.25%.
For `O=C(COC(=O)C1CCN(S(=O)(=O)c2ccc3c(c2)OCCO3)CC1)Nc1ccccc1OC(F)F` the value was 10.1% (active).
For `CC1(C)Cc2c(sc(NC(=O)C(=O)N3CCOCC3)c2C#N)CO1`, the Tm shift relative to glycine control is 2.25%.
As for `Brc1ccc(-c2csc(N/N=C/c3ccc4c(c3)OCO4)n2)cc1`, the Tm shift relative to glycine control was 23.4% (active).
For `C[C@@H]1C(c2ccc(F)cc2)=NN(c2ccc(Br)cc2)[C@H]1C(=O)N1CCOC1=O` the value was 7.36%; for `Cc1cn(C)c(=O)n(C)c1=O`, -0.48%; for `Oc1ccc(/C=N/N(Cc2ccccc2)c2ccccc2)cc1`, 8.8%.
Consider `Nc1ccccc1/C=N\N=C/c1ccccc1N`, for which the Tm shift relative to glycine control was 10.2% (active).
`CC(C)Oc1ccc(CC(=O)NNC(=S)Nc2ccc(Br)cc2)cc1`: the Tm shift relative to glycine control is -3.79%.
With `CC(C)(C)NC(=O)CN(Cc1cccs1)C(=O)CNS(=O)(=O)c1ccccc1`, the Tm shift relative to glycine control is -2.34%.
Turning to `COC(=O)C1=C(C)N(C)C(=S)NC1c1ccccc1` (configuration not stated), the Tm shift relative to glycine control was 1.46%.
Consider `O=C(OCc1ccc(-c2ccccc2)cc1)c1cccc(O)c1`, for which the Tm shift relative to glycine control is 9.28%.
In the case of `CN(CC(=O)Nc1cccc(F)c1)C(=O)CC1CCCC1`, the Tm shift relative to glycine control was 2.89%.
For `COCC(C)OC(=O)c1c(N)n(CCCN2CCOCC2)c2nc3ccccc3nc12` (configuration not stated), the Tm shift relative to glycine control was -0.69%.
As to `COc1ccc(OC)c(-c2csc(-c3cccs3)n2)c1`, the Tm shift relative to glycine control was 2.35%.
Consider `CCOC(=O)CNc1nc(Cl)nc(Nc2ccc(OC)cc2OC)n1`, for which the Tm shift relative to glycine control was 13.1% (active).
In the case of `CCNS(=O)(=O)c1ccc(NC(=O)Nc2cccc(C(F)(F)F)c2)cc1`, the Tm shift relative to glycine control is 38.8% (active).
On to `CC(C)c1ccc(NC(=S)NC2CC3C=CC2C3)cc1` (configuration not stated), for which the Tm shift relative to glycine control is 0.48%.
Regarding `OC(C#CCN1CCOCC1)(c1ccccc1)C1CCCCC1` (configuration not stated), the Tm shift relative to glycine control is 0.88%.
For the compound `O=C(c1cc2ccccc2o1)N1CCN(Cc2ccccc2)CC1`, the Tm shift relative to glycine control is 0.09%.
With `C[C@@H](NC(=O)OC(C)(C)C)c1nnc(S(=O)(=O)Cc2ccccc2)o1` the figure was 0%; with `CSc1ccc(/C=N\NC(=O)CC(=O)NC(C)C)cc1`, -7.31%.
For the compound `O=C(CN(Cc1ccc(Br)cc1)S(=O)(=O)c1ccccc1)NCc1ccncc1`, the Tm shift relative to glycine control was 0.51%.
With `CCCCOc1ccc(NC(=O)[C@@H]2CCCN2C(=O)C2CCN(S(=O)(=O)c3ccc(C)cc3)CC2)cc1`, the Tm shift relative to glycine control was 0%.
Consider `O=C(NCc1cccs1)c1ccc(CS(=O)Cc2ccccc2Cl)o1` (configuration not stated), for which the Tm shift relative to glycine control is 0.47%.
In the case of `Cc1cc(C)cc(NC(=O)c2cccc(NC(=O)C3C4CC5OC(=O)C3C5C4)c2)c1` (configuration not stated), the Tm shift relative to glycine control is 3.21%.
As to `CCOC(=O)c1c(C)[nH]c(C2=NNC(=NC(C)COC)SC2)c1C` (configuration not stated), the Tm shift relative to glycine control is -1.92%.
Consider `Cc1ccccc1NC(=O)CSc1nc2ccc(Nc3nc(N4CCOCC4)nc(N4CCOCC4)n3)cc2s1`, for which the Tm shift relative to glycine control is -1.11%.
For `CC(C)=CCN1CCN(Cc2ccc(Oc3ncccn3)cc2)CC1CCO` (configuration not stated), the Tm shift relative to glycine control is 0.09%.
For the compound `CC1=C(C)CC(C(=O)NC(C)CCc2ccccc2)C(C(=O)O)C1` (configuration not stated), the Tm shift relative to glycine control is -2.66%.
With `Cc1cc(C(=O)OCC(=O)NCc2ccco2)c(C)n1-c1ccccc1`, the Tm shift relative to glycine control is -1.04%.
On to `COCCn1nnnc1C(c1ccccc1Cl)N1CCN(c2ccccc2OC)CC1` (configuration not stated), for which the Tm shift relative to glycine control was 2.04%.
With `O=C(Nc1ccc(Cl)cc1)Nc1nnc(/C=C/c2ccccc2)s1` the figure was 10.2% (active).
Consider `CC(C)c1ccc(S(=O)(=O)N2CCN(C(C)C(=O)NC3CCCC3)CC2)cc1` (configuration not stated), for which the Tm shift relative to glycine control is -0.92%.
With `CC(C)c1ccc(Nc2ncccc2C#N)cc1` the figure was -9.92%; with `CC(C)(C)n1nc2c(c1NC(=O)c1ccc(S(=O)(=O)N3CCCC3)cc1)CS(=O)C2` (configuration not stated), 0.18%; with `c1ccc(CCc2ccccn2)cc1`, 1.84%.
On to `COc1cc(/C=C2\CCCc3c2nc2ccccc2c3C(=O)O)cc(Cl)c1O`, for which the Tm shift relative to glycine control was -0.18%.
As to `CC(C)n1cnc2c(Nc3cccc(Cl)c3)nc(N(CCO)CCCO)nc21`, the Tm shift relative to glycine control was 1.29%.
With `O=C1c2ccccc2C(=O)N1CC1c2ccccc2CCN1S(=O)(=O)c1ccccc1` (configuration not stated) the figure was -1.14%; with `Nc1cccc(S(=O)(=O)Nc2ccc(SC(F)F)cc2)c1`, -8.52%; with `Cc1ccc(NC(=S)N2CCN(c3ncccn3)CC2)cc1C`, -1.38%.
Turning to `CC(=O)c1cc(-c2ccccc2)n(CC(=O)NC2CCCCC2)c1C`, the Tm shift relative to glycine control is 0.92%.
As for `COc1ccc(NC(=O)Nc2ccc3nc(C)c(C)nc3c2)cc1`, the Tm shift relative to glycine control is 19% (active).
Consider `Cc1nnc(NC2=NCCCCC2)o1`, for which the Tm shift relative to glycine control is -2%.
In the case of `O=C(CSc1nc(-c2ccccc2)cs1)Nc1cccc([N+](=O)[O-])c1`, the Tm shift relative to glycine control is 34.4% (active).
On to `Cc1cc(C)cc(NC(=O)Cn2cnc3c(nnn3Cc3ccc(F)cc3)c2=O)c1`, for which the Tm shift relative to glycine control was 3.35%.
On to `CCOc1ccccc1N1CCN(C(=S)Nc2ccc(S(N)(=O)=O)cc2)CC1`, for which the Tm shift relative to glycine control was 31.7% (active).
Turning to `O=C(NN=Cc1ccccc1O)C(=O)NN=Cc1ccccc1O`, the Tm shift relative to glycine control is -0.25%.
With `Cc1cccc(NC(=S)NC23CN4CN(CN(C4)C2)C3)c1`, the Tm shift relative to glycine control is -2.24%.
Consider `Cc1nc2nc(SCC(=O)c3ccccc3)[nH]c2cc1Br`, for which the Tm shift relative to glycine control is -9.38%.
For the compound `COc1ccc(CCNC(=O)CN2C(=O)CCSc3ccccc32)c(OC)c1`, the Tm shift relative to glycine control was -7.1%.
Turning to `COc1ccc(CCC(=O)OCC(=O)Nc2ccc(C)c(S(=O)(=O)N(C)C)c2)cc1`, the Tm shift relative to glycine control was -3.89%.
For `CCOc1[nH]n(-c2ccc(Cl)cc2)c(=O)c1C=Nc1ccc(O)cc1`, the Tm shift relative to glycine control was 5.05%.
Turning to `CCOC(=O)c1sc(-c2cccc([N+](=O)[O-])c2)cc1N`, the Tm shift relative to glycine control was 20.4% (active).
With `Cn1c(SCc2ccc(F)cc2)nnc1-c1ccncc1` the figure was 1.71%.
For the compound `CCOc1ccc(CCNC(=O)COC(=O)C2CCN(c3ccc(C(F)(F)F)cn3)CC2)cc1OCC`, the Tm shift relative to glycine control is -4.5%.
